Results taken from PubChem BioAssay (NCATS).
Records with an inconclusive call do not appear. Values without a mark were called inactive. Calls of active or inactive are those of the source. The call rests on the fitted dose curve; in most records, active means well fitted inhibition curve with a large enough effect; inconclusive means small, poorly fitted or top-dose-only effect; inactive means flat fitted curve, though single readings scatter. Numbered stars: 1 amine (or outer) side, 2 acyl side, 3 side chain; on linkers, the order of the positions; unused ones are H or OH. Bridge positions count the residues as written; N and C are the ends. Square brackets hold non-standard residues; d marks the D form. Peptide text beside a SMILES is read from it. I, II: the chains in the order shown. Actinocin(9to1) = Cc1c2oc3c(C)ccc(C(=O)[*:1])c3nc-2c(C(=O)[*:2])c(N)c1=O; NMeV = CN[C@H](C(=O)O)C(C)C; Sar = CNCC(=O)O

tested on: Zika virus NS2B-NS3 protease; experiment: Primary screen GU AMC qHTS for Zika virus inhibitors (AID 1347154); details: Zika NS2B-NS3 unlinked protease, AMC fluorogenic substrate; series mostly up to 54.1 µM; activity change, negative = inhibition: at the top concentration;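 further: 0% = no-inhibitor control and -100% = no-enzyme control; nearly all actives have a fitted effect of over 70% in size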
Description: Avindra Nath, Ph.D., National Institute of Neurological Disorders and Stroke (NINDS), Bethesda, MD
Radhakrishnan Padmanabhan, Ph.D., Georgetown University (GU), Washington D.C.
Zika Virus causes congenital defects, including microcephaly and is associated with Guillain-Barre syndrome, eningoencephalitis and myelitis in infected adult. […] Using a target-based approach, we hope to establish a screening paradigm to uncover novel, cell-active NS2B-NS3 protease (Zika Virus) specific inhibitors from NCATS' collection of small molecules using qHTS.
Early Translation Branch (ETB)
National Center for Advancing Translational Sciences (NCATS), Rockville, MD
National Institute of Health (NIH), Bethesda, Maryland
Padmanabhan lab provided the NS2B hydrophilic domain and NS3 protease domain in a noncovalent complex used for the unlinked assay. Control compound aprotinin is obtained from Thermo Scientific (#78432; Waltham, Massachusetts). NS2B-NS3 AMC substrate (Bz-Nle-Lys-Arg-Arg-AMC; Nle-KRR-AMC) purchased from Bachem (#I-1995; Torrance, CA). Ac-VKTGKR-AMC purchased from Genscript or Bachem, Ac-FAAGKR-AMC purchased from Genscript, Ac-GLVKRR-AMC purchased from Genscript, Ac-LKKR-AMC purchased from Genscript.
GU AMC unlinked NS2B-NS3 protease qHTS protocol
Briefly, 3 microL of Zika virus unlinked NS2B-NS3 protease (25 nM for linked final concentration), in assay buffer (10 mM Tris-HCl pH 8.0 with 0.01% Tween 20) was dispensed into a 1,536-well solid-bottom black plate (Greiner Bio One, Monroe, NC). […] Plates were then read immediately on a ViewLux High-throughput CCD imager (PerkinElmer, Waltham, MA) equipped with standard UV fluorescence optics (340(30) nm excitation, 450(20) nm emission) then incubated (room temperature, protected from light) for 15 minutes (~20% conversion). The change in fluorescence intensity over the 15-minute reaction period was normalized against no-inhibitor and no-enzyme controls and the resulting percent inhibition data were fitted to a 4-parameter Hill equation. Aprotinin was used as the intraplate control.

Structure (SMILES) | activity change, negative = inhibition | Potency
Cc1c(C)n(Cc2ccccc2)c2ccc(C(=O)OCCN(C)C)cc12 | -14.8% | 
CC/C(=C(/CC)c1ccc(O)cc1)c1ccc(O)cc1 | -11.2% | 
NCCC(O)(P(=O)(O)O)P(=O)(O)O | -2.06% | 
COc1cccc(OC)c1C(=O)N[C@@H]1C(=O)N2[C@@H]1SC(C)(C)[C@@H]2C(=O)O | -3.63% | 
COc1ccc(/C=C/C(=O)c2ccc(OC)cc2OC)cc1 | -18.2% | 
Nc1ccc(C(=O)O)cc1 | -1.58% | 
Oc1c(I)cc(I)c2cccnc12 | -2.13% | 
C=C1C[C@H]2[C@@H]3C=C(C)C4=CC(=O)CC[C@]4(C)[C@H]3CC[C@]2(C)[C@@]1(OC(C)=O)C(C)=O | -5.75% | 
CC(=O)N(O)CCCCCNC(=O)CCC(=O)N(O)CCCCCNC(=O)CCC(=O)N(O)CCCCCN | -7.29% | 
C#C[C@]1(OC(C)=O)CC[C@H]2[C@@H]3CCC4=C[C@@H](OC(C)=O)CC[C@@H]4[C@H]3CC[C@@]21C | -14.8% | 
Oc1ccc(Cl)c2cccnc12 | -2.48% | 
CCN(CCCCOC(=O)c1ccc(OC)c(OC)c1)C(C)Cc1ccc(OC)cc1 (stereo not given) | -3.38% | 
Nc1ccc(C(=O)Nc2ccccc2N)cc1 | -5.85% | 
CCN(CC)C(=O)N1CCN(C)CC1 | 0.673% | 
Cc1cc(O)c(C(C)C)cc1Cl | -10.6% | 
c1ccc(OCc2ccc(CCCN3CCOCC3)cc2)cc1 | -1.47% | 
CCOC(=O)OC(C)OC1=C(C(=O)Nc2ccccn2)N(C)S(=O)(=O)c2ccccc21 (stereo not given) | -7.88% | 
CCCC(=O)O[C@]1(C(=O)CO)CC[C@H]2[C@@H]3CCC4=CC(=O)CC[C@]4(C)[C@H]3[C@@H](O)C[C@@]21C | -0.591% | 
N[C@H](CO)C(=O)O | -13.4% | 
CC(=O)OCC(=O)[C@@]1(OC(C)=O)[C@@H](C)C[C@H]2[C@@H]3C[C@H](F)C4=CC(=O)C=C[C@]4(C)[C@@]3(F)[C@@H](O)C[C@@]21C | -1.77% | 

Structure (SMILES) | activity change, negative = inhibition | Potency
CCCCC(=O)O[C@]1(C(=O)CO)CC[C@H]2[C@@H]3CCC4=CC(=O)CC[C@]4(C)[C@H]3[C@@H](O)C[C@@]21C | -0.552% | 
CCOC(=O)c1cccc(N)c1 | -8.25% | 
C[C@H]1C[C@H]2[C@@H]3CCC4=CC(=O)C=C[C@]4(C)[C@@]3(Cl)[C@@H](O)C[C@]2(C)[C@@]1(O)C(=O)CO | -18.9% | 
Cc1c2oc3c(C)ccc(C(=O)N[C@@H]4C(=O)N[C@H](C(C)C)C(=O)N5CCC[C@H]5C(=O)N(C)CC(=O)N(C)[C@@H](C(C)C)C(=O)O[C@@H]4C)c3nc-2c(C(=O)N[C@@H]2C(=O)N[C@H](C(C)C)C(=O)N3CCC[C@H]3C(=O)N(C)CC(=O)N(C)[C@@H](C(C)C)C(=O)O[C@@H]2C)c(N)c1=O (I: T[dV]P[Sar][NMeV] / II: T[dV]P[Sar][NMeV]; ester I:1-I:C, II:1-II:C; linker I:N-II:N via Actinocin(9to1)) | -7.82% | 
Cc1c(C(C)C)c(=O)n(-c2ccccc2)n1C | -2.41% | 
CCCCOc1ccc(OCCCN2CCOCC2)cc1 | -3.98% | 
COc1cc(/C=C/C(=O)O[C@H]2CC[C@]34C[C@]35CC[C@]3(C)[C@@H]([C@H](C)CCC=C(C)C)CC[C@@]3(C)[C@@H]5CC[C@H]4C2(C)C)ccc1O | -3.02% | 
CC(Cc1ccccc1)(NC(=O)CN)c1ccccc1 (stereo not given) |  | inactive
CCCCC1=NC2(CCCC2)C(=O)N1Cc1ccc(-c2ccccc2-c2nn[nH]n2)cc1 |  | inactive
CCCCCCCCCCCCCCNCCO | 7.79% | 
Cc1cc2c(cc1CC(=O)c1sccc1S(=O)(=O)Nc1onc(C)c1Cl)OCO2 | -11.6% | 
O=c1[nH]c(=O)n([C@H]2C[C@H](O)[C@@H](CO)O2)cc1C(F)(F)F | 4.55% | 
CC(=O)OCC(=O)[C@@]1(O)CC[C@H]2[C@@H]3CCC4=CC(=O)C=C[C@]4(C)[C@H]3[C@@H](O)C[C@@]21C | 5.81% | 
C[C@H](O)C(=O)Nc1c(I)c(C(=O)NC(CO)CO)c(I)c(C(=O)NC(CO)CO)c1I | -6.58% | 
CCCCCCCCCCCCCCCCOP(=O)([O-])OCC[N+](C)(C)C | -14.3% | 
OC(CCN1CCCCC1)(c1ccccc1)c1ccccc1 | 0.116% | 
O=c1ccc2ccccc2o1 | -5.6% | 
C[C@]12CCC(=O)C=C1[C@@H]1C[C@@H]1[C@H]1[C@@H]3[C@@H]4C[C@@H]4[C@@]4(CCC(=O)O4)[C@@]3(C)CC[C@@H]12 | 2.98% | 
CC(C)(C(=O)c1cccnc1)c1cccnc1 | -0.652% | 
CC(C)N=C(N)/N=C(\N)Nc1ccc(Cl)cc1 | 5.95% | 
